Measurements from PubChem BioAssay.
Active and inactive are the calls of the source.

Assays:
[1] = binders of probe aFSTL3 on microarray, primary screen, stem cell growth factor project, biochemical, small-molecule microarray, fluorescence 635/667 (AID 1064); details: higher = more signal;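 also: measures binding of the biotinylated anti-FSTL3 antibody to printed compounds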
[2] = binders from COS7 lysate, DM2A8 probe, primary screen, torsin A project, cell lysate, small-molecule microarray, fluorescence 635/667 (AID 1065); details: higher = more signal, COS7 lysate expressing mutant human TOR1A
[3] = binders of probe aFGF2 on microarray, primary screen, stem cell growth factor project, biochemical, small-molecule microarray, fluorescence 635/667 (AID 1067); details: higher = more signal;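 also: measures binding of biotinylated aFGF2 protein to printed compounds on slides; z-score merges feature fluorescence and signal-to-noise across triplicate slides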
[4] = binders of probe aFGF10 on microarray, primary screen, stem cell growth factor project, biochemical, small-molecule microarray, fluorescence 635/667 (AID 1071); details: higher = more signal;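 also: score merges 667 nm spot intensity and signal to noise from triplicate slides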
[5] = target: Neurogenic locus notch homolog protein 2 (Homo sapiens) (UniProt Q04721); assay: Notch2 binders on small-molecule microarrays, primary screen, biochemical, small-molecule microarray, 635 nm fluorescence, stem cell growth factors (AID 1073); details: Notch2 binding, higher = more signal
Sequence of Neurogenic locus notch homolog protein 2 (Homo sapiens) (Q04721 whole entry, looked up, canonical isoform): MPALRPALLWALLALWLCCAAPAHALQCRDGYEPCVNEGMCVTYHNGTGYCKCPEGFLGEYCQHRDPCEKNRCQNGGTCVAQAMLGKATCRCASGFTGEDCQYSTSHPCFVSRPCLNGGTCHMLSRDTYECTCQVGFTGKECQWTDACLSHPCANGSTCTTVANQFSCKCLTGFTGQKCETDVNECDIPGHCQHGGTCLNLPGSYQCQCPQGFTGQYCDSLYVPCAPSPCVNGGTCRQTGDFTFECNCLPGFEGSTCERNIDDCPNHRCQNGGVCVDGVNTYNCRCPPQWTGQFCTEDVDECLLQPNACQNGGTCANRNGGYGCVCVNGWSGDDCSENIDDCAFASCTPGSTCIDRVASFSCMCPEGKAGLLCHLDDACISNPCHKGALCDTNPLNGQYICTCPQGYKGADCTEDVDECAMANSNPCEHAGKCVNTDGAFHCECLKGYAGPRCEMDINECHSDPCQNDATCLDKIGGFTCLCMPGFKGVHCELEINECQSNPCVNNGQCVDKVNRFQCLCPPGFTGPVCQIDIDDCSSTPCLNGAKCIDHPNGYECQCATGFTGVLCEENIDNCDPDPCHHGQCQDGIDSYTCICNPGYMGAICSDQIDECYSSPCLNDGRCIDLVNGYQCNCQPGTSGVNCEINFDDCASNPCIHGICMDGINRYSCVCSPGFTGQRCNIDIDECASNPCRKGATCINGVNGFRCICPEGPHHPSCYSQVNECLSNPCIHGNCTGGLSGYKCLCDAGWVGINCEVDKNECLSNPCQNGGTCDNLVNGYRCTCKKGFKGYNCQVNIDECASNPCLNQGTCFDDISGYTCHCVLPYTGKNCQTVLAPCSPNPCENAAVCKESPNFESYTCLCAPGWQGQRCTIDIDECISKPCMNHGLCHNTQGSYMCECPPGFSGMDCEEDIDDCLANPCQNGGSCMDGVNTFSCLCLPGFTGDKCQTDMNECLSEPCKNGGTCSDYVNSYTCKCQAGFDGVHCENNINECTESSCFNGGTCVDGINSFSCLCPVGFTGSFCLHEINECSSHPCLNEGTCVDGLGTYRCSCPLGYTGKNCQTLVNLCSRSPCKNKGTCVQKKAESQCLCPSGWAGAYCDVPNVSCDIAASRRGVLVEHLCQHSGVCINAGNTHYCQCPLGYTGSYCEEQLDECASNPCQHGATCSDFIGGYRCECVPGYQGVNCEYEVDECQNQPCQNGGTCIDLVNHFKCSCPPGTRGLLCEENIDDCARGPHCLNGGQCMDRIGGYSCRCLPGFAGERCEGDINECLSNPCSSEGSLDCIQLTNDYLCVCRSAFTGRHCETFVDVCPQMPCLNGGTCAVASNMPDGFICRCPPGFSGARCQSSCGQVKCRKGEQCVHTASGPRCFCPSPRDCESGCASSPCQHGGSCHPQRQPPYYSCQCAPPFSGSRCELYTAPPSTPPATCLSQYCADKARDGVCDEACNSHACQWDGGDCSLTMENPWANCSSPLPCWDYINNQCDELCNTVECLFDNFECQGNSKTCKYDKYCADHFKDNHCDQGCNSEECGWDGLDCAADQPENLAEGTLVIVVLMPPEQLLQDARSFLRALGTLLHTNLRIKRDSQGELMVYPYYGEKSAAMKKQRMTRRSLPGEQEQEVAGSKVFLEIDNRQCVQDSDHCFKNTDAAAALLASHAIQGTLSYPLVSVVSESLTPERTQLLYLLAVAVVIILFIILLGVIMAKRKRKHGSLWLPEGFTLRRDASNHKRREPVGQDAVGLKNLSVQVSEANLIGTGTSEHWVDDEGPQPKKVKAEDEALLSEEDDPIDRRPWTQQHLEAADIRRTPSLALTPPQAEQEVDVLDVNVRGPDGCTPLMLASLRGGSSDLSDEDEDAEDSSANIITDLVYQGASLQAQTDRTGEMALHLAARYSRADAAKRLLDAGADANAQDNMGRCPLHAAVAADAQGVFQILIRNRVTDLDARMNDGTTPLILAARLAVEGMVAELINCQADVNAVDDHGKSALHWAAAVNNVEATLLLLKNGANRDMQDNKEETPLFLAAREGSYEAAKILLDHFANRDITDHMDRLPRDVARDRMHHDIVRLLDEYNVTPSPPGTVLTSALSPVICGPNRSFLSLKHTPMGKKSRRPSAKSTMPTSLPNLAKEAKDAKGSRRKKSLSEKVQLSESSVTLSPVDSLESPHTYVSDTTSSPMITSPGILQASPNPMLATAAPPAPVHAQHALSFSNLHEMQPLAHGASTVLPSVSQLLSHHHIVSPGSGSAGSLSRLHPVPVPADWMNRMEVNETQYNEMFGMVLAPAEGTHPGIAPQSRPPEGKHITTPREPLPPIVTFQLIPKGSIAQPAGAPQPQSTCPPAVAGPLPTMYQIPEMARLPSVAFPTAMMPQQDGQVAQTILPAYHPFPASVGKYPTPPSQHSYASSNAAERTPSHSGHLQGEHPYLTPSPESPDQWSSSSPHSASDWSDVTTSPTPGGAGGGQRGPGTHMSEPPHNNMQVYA

[6] = target: Pro-neuregulin-1, membrane-bound isoform (Homo sapiens) (UniProt Q02297); assay: NRG1 binders on small-molecule microarrays, primary screen, psychiatric disease protein project, biochemical, small-molecule microarray, fluorescence 635/667 (AID 1075); details: NRG1 binding, 635 nm fluorescence, higher = more signal;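 also: score combines 667 nm spot fluorescence with signal to noise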
Sequence of Pro-neuregulin-1, membrane-bound isoform (Homo sapiens) (Q02297 whole entry, looked up, the tested form may be a part, canonical isoform): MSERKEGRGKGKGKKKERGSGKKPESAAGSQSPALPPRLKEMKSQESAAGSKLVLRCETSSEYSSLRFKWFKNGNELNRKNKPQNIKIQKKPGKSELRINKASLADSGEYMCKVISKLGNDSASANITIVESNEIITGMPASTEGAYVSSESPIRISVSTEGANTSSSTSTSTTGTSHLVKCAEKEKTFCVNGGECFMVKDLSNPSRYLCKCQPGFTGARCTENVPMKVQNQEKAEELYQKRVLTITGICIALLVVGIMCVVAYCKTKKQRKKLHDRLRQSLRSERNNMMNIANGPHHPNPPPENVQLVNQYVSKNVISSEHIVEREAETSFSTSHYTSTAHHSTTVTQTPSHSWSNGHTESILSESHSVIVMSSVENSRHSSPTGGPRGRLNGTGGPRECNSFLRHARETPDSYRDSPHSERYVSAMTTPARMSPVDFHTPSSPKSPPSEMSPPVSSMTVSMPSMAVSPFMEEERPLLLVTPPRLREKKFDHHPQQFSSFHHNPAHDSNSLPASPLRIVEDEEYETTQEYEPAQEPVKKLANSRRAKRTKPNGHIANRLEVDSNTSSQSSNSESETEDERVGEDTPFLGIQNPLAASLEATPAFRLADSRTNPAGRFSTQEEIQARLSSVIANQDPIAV

[7] = test system: Neuregulin-1 EGF-like domain; assay: binders of neuregulin-1 EGF-like domain, primary screen, biochemical, small-molecule microarray, 635 nm fluorescence (AID 1081); details: small-molecule microarray binding, higher = more signal;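 also: binding of the protein to compounds printed on small-molecule microarray slides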
[8] = FRG1 promoter luciferase signal modulators, primary screen, FRG1 inhibition for FSHD, cell-based, C2C12 myotubes, firefly/Renilla luciferase, luminescence (AID 1084); details: higher = more signal, called active from +8 up or from −8 down
[9] = binders of probe aFST on microarray, primary screen, stem cell growth factor project, biochemical, small-molecule microarray, fluorescence 635/667 (AID 1086); details: higher = more signal;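 also: score merges 667 nm fluorescence with signal-to-noise of each printed compound spot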
[10] = binders of probe aHhip on microarray, primary screen, stem cell growth factor project, biochemical, small-molecule microarray, fluorescence 635/667 (AID 1087); details: higher = more signal;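 also: score merges spot fluorescence at 667nm with spot signal to noise ratio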
[11] = test system: PRMT1 (protein arginine N-methyltransferase 1); assay: PRMT1 binders on small-molecule microarrays, primary screen, biochemical, small-molecule microarray, 635 nm fluorescence (AID 1088); details: small-molecule microarray binding, higher = more signal;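 also: binding of Prmt1 protein to compounds spotted on small-molecule microarray slides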
[12] = yeast growth modulation, basal conditions, primary screen, YJM789 clinical isolate, OD600, 24 h (AID 1089);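 also: growth of clinical yeast isolate S. cerevisiae YJM 789 seeded 1000 cells per well; test concentration not given here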; details: S. cerevisiae YJM789 growth, higher = more signal, called active from +8 up or from −8 down
[13] = fission yeast growth modulation, primary screen, strain 972, OD600, 24 h, no modulator (AID 1090);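 also: basal condition with compound alone and no growth modifier present; test concentration not given here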; details: S. pombe 972 growth, higher = more signal, called active from +8 up or from −8 down
[14] = S. cerevisiae growth modulation with rapamycin, primary screen, strain BY4716, OD600, 96 h (AID 1091); details: higher = more signal, called active from +8 up or from −8 down; also: test concentration not given here
[15] = target: Torsin-1A-interacting protein 2 (Homo sapiens) (UniProt Q8NFQ8); assay: LULL1 binders on small-molecule microarray, primary screen, cell lysate, human LULL1 lysate, 635/667 nm fluorescence (AID 1092); details: hLULL1 lysate binding, 635 nm fluorescence, higher = more signal;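 also: probe is lysate of COS7 cells overexpressing human LULL1; score merges per-feature 667 nm fluorescence with signal-to-noise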
Sequence of Torsin-1A-interacting protein 2 (Homo sapiens) (Q8NFQ8 whole entry, looked up): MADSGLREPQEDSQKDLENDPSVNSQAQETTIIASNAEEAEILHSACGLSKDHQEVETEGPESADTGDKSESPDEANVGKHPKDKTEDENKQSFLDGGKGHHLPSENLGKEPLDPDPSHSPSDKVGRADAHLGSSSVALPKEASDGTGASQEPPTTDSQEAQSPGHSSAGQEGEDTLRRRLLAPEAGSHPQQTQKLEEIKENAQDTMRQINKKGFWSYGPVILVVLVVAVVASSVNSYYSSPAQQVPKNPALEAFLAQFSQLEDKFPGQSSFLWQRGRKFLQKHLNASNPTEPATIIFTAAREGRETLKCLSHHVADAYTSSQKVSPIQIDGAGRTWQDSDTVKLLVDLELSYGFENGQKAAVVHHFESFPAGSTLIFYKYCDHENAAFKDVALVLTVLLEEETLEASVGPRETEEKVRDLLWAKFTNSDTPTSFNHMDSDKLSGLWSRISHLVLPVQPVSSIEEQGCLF

[16] = E. coli growth modulation, two-sided OD650, primary screen, E. coli filamentation project, strain DRC41, 24 h (AID 1093); details: OD650, 24 h, higher = more signal, called active from +8 up or from −8 down;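 also: MC1000 strain lacking acrAB efflux and sulA so SOS filamentation is blocked; test concentration not given here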
[17] = small-molecule microarray binders of probe aLefty2, primary screen, biochemical, biotinylated probe, 635/667 nm fluorescence (AID 1094); details: higher = more signal;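 also: score merges spot fluorescence near 667 nm with spot signal-to-noise ratio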
[18] = test system: Noggin (protein binding on small-molecule microarray); assay: Noggin binders on small-molecule microarray, primary screen, biochemical, 635/667 nm fluorescence (AID 1095); details: 635 nm fluorescence, higher = more signal;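 also: score merges 667 nm feature fluorescence with signal to noise over triplicate slides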
[19] = target: Neurogenic locus notch homolog protein 3 (Homo sapiens) (UniProt Q9UM47); assay: NOTCH3 binders on small-molecule microarray, primary screen, biochemical, 635/667 nm fluorescence (AID 1096); details: NOTCH3 binding, 635 nm fluorescence, higher = more signal
[20] = small-molecule microarray binders of probe aEGFR, primary screen, biochemical, biotinylated probe, 635/667 nm fluorescence (AID 1097); details: higher = more signal;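 also: probe is a biotinylated anti-EGFR antibody binding compounds printed on slides; score combines fluorescence near 667 nm and signal to noise of each spot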

SMILES | composite z-score [1] | composite z-score [2] | composite z-score [3] | composite z-score [4] | composite z-score [5] | composite z-score [6] | composite z-score [7] | z-score [8] | composite z-score [9] | composite z-score [10] | composite z-score [11] | z-score [12] | z-score [13] | z-score [14] | composite z-score [15] | z-score [16] | composite z-score [17] | composite z-score [18] | composite z-score [19] | composite z-score [20]
CCN(CC)c1ccc(N2CC=CC34O[C@@H]5/C=C\CCCOC(=O)C5[C@H]3C(=O)N(CCCCCCO)[C@@H]4C2=O)cc1 (stereo not given in full) | 0.272 | -0.305 | -0.119 | -0.964 | -0.946 | 1.63 | 0.709 | -0.489 (inactive) | -0.958 | -0.271 | 0.529 | -2.29 (inactive) | -0.737 (inactive) | -0.64 (inactive) | 3.35 | 1.27 (inactive) | -0.162 | -0.885 | -0.122 | -0.197
C=CCNC(=O)[C@H]1[C@@H]2C(=O)O[C@@H](c3ccccc3)[C@@H](c3ccccc3)N2[C@@H](c2ccc(OCCO)cc2)[C@]12C(=O)N(C(=O)OCCOC)c1ccc(C#CC3=CCCCC3)cc12 | -0.0822 | 0.967 | -0.0711 | 1.13 | 0.844 | 1.43 | 1.28 | -0.974 (inactive) | 0.344 | -0.0296 | 1.55 | 0.573 (inactive) | 0.656 (inactive) | 2.97 (inactive) | 2.76 | 1.89 (inactive) | -0.0477 | 0.826 | 1.09 | -0.0237
O=C1O[C@H](c2ccccc2)[C@H](c2ccccc2)N2[C@H]1[C@@H](C(=O)N1CCN(c3ncccn3)CC1)[C@]1(C(=O)Nc3ccc(C#CCCO)cc31)[C@H]2c1ccccc1OCCO | -0.301 | 0.851 | 0.0002 | 0.931 | 1.33 | 1.64 | 0.965 | -0.363 (inactive) | 0.312 | 0.0219 | 1.54 | 1.36 (inactive) | -1.62 (inactive) | 3.87 (inactive) | 2.79 | 0.797 (inactive) | -0.166 | 0.942 | 1.06 | -0.0014
CCOC(=O)C[C@H]1[C@H](OC(=O)c2ccc(C(=O)c3ccccc3)cc2)[C@@H](NC(=O)C2CCCCC2)c2cc(OCCCO)ccc2N1C(=O)Cc1ccc(OC)cc1 | 0.644 | 0.673 | 0.0007 | 0.348 | 0.376 | 0.556 | 0.207 | -1.01 (inactive) | 0.757 | 0.295 | 0.623 | -0.989 (inactive) | 0.0425 (inactive) | -0.0492 (inactive) | 0.603 | 0.332 (inactive) | 0.0044 | 0.544 | 0.88 | 0.0408
CC(C)=CCCC(C)=CC(O)C1C=CC2C(=O)N(c3ccccc3)C(=O)C2N1Nc1ccc([N+](=O)[O-])cc1 (stereo not given) | -0.265 | 0.148 | 0.0159 | 0.344 | 1.59 | 1.64 | 1.28 | -1.01 (inactive) | 0.852 | -0.0237 | 1.52 | -0.706 (inactive) | -0.589 (inactive) | 8.22 (active) | 3.8 | -0.867 (inactive) | 0.0634 | -0.14 | 1.12 | 0.0466
